# Assay results reported in PubChem BioAssay (NCATS).
# Inconclusive results are not listed. Entries that show only a call come without a potency. The source made the active and inactive calls. Unless noted, calls follow the shape of the dose curve; as a rule, active = well fitted curve in the direction sought with a large enough effect; inconclusive = small, poorly fitted or top-dose-only effect, or another doubt; inactive = no such curve, though single readings can be large; an effect the other way counts as inactive or inconclusive.
# How the values were obtained:
# [1] = target: D(1A) dopamine receptor (Homo sapiens) (UniProt P21728); assay: HTS Assay for Allosteric Agonists of the Human D1 Dopamine Receptor: Primary Screen for Antagonists (AID 488983); conditions: D1 receptor cell assay, antagonist mode, qHTS titration; series mostly up to 41.8 µM;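 also: calcium flux response to an EC80 dopamine challenge measured with no-wash dye; nearly all actives have a fitted effect of over 65% in size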
# D(1A) dopamine receptor (Homo sapiens), sequence (P21728 whole entry, looked up): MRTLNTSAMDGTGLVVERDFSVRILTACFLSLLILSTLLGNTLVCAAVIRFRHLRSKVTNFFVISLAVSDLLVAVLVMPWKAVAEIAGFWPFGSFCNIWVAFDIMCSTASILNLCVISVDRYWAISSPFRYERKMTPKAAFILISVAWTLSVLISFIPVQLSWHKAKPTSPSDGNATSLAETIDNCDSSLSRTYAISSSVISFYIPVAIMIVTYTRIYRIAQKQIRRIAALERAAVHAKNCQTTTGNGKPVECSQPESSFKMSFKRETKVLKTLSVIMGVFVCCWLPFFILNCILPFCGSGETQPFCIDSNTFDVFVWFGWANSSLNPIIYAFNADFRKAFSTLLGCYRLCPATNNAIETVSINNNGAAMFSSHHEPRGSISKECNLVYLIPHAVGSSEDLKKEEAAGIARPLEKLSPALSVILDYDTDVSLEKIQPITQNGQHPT
# Summary of the method: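 Tetracycline-induced HEK293 T-REx D1 line, force-coupled to calcium flux, read with no-wash calcium dye. Compound added after 10 s baseline, read 180 s for agonism, then EC80 dopamine added and read a further 180 s.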
# [2] = Validation screen for small molecules that induce genotoxicity in human embryonic kidney (HEK293T) cells expressing luciferase-tagged ELG1 (AID 493106); conditions: luminescence; series mostly up to 46.1 µM
# Summary of the method: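 HEK293T cells expressing luciferase-tagged ELG1, 2,000 cells/well, exposed to compound 16 hr at 37 °C, 5% CO2. Luciferase read after ONE-Glo, 30 min at room temperature; increased signal indicates genetic stress.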
# [3] = target: ATPase family AAA domain-containing protein 5 (Homo sapiens) (UniProt Q96QE3); assay: Validation screen for small molecules that inhibit ELG1-dependent DNA repair in human embryonic kidney (HEK293T) cells expressing luciferase-tagged ELG1 (AID 493107); conditions: HEK293T ELG1-luciferase level, luminescence, 5-fluorouridine co-treatment, 16 h; series mostly up to 46.1 µM;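 also: cells co-treated with the DNA-damaging agent 5-fluorouridine alongside compound; inhibitors lower the ELG1-luciferase luminescence signal; nearly all actives have a fitted effect of over 70% in size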
# ATPase family AAA domain-containing protein 5 (Homo sapiens), sequence (Q96QE3 whole entry, looked up, the tested form may be a part): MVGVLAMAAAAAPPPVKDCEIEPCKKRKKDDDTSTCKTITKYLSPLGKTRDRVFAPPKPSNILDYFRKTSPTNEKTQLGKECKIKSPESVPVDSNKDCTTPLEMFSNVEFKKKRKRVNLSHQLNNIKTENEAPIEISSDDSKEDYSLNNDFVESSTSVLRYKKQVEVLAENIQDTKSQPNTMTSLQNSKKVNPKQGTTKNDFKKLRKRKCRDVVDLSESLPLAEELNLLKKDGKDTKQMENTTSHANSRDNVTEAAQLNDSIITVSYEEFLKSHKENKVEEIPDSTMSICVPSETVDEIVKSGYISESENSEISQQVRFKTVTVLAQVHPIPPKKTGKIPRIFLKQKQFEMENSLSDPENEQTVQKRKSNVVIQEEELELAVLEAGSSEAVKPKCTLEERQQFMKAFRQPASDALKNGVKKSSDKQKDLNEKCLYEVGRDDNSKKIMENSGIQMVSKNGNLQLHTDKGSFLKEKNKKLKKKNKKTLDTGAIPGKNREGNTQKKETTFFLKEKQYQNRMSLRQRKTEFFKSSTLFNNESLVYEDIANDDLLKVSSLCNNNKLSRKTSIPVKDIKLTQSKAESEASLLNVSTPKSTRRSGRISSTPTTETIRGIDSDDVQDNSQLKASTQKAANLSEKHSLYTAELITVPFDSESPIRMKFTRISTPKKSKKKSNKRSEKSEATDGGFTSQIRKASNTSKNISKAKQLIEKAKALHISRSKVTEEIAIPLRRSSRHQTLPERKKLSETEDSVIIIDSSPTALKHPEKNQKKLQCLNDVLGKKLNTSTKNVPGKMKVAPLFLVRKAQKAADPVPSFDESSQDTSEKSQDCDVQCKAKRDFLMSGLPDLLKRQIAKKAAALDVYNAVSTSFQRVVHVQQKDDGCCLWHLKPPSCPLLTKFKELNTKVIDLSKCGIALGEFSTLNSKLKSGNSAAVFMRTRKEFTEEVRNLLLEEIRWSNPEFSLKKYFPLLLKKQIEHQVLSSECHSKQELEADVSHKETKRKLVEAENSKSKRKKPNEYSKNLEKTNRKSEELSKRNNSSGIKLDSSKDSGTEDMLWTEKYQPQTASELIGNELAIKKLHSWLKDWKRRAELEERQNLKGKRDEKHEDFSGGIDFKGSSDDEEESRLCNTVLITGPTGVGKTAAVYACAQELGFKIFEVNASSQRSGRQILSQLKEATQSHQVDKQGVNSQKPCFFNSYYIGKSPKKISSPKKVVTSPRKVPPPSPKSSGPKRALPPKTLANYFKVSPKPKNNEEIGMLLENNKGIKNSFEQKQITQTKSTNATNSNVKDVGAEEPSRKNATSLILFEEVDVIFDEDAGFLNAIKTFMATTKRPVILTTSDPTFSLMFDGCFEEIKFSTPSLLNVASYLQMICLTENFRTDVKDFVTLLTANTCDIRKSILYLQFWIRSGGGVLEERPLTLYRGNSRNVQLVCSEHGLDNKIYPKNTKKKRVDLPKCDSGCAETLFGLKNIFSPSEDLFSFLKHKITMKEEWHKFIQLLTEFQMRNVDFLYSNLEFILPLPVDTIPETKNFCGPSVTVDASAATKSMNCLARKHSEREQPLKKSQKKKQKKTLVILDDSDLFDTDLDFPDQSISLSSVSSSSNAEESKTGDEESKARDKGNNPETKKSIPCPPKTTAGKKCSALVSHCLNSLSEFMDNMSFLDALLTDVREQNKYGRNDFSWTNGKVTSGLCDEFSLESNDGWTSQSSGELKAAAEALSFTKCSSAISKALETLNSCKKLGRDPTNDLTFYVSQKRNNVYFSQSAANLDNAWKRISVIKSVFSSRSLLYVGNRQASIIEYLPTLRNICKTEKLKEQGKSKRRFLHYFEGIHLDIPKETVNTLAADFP
# Summary of the method: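 HEK293T cells expressing luciferase-tagged ELG1, 2,000 per well, treated with 5-fluorouridine plus compound for 16 h at 37 C. ONE-Glo luminescence after 30 min at room temperature reports ELG1 reporter level.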
# [4] = Nrf2 qHTS screen for inhibitors: Validation (AID 493153; active = well fitted inhibition curve with a large enough effect in the main read-out, with a control signal flat, not every such curve was filed as active); conditions: A549 ARE-Fluc reporter, 18-24 h; viability change: measured here: cytotoxicity max response; luciferase luminescence, at 46.1 µM (top of the series)
# Summary of the method: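 A549 cells carrying ARE-firefly luciferase reporter, 5000 cells/well in 5% FBS OPTI-MEM, treated with compound over a concentration series for 18-24 h at 37 C. Luciferase luminescence gave Nrf2 activity; CellTiter-Fluor fluorescence gave viability.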
# [5] = qHTS for Inhibitors of Cell Surface uPA Generation: Validation Assay (AID 493164); conditions: mouse cells, plasminogen activation; series mostly up to 38.3 µM
# Summary of the method: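 RAW 264.7 cells (4000/well) were plated overnight, then exposed for 18 h at 37 C, 5% CO2 to compounds in a 7-point 1:5 titration (2.45 nM–38.3 uM final). Intracellular ATP was read by ATP-Lite luminescence.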
# [6] = target: Peptidyl-prolyl cis-trans isomerase NIMA-interacting 1 (Homo sapiens) (UniProt Q13526); assay: qHTS Validation Assay to Find Inhibitors of Pin1 (AID 504536; active = well fitted inhibition curve with a large enough effect in the polarisation, with a control signal flat, not every such curve was filed as active; the % refers to the polarisation); conditions: Pin1 fluorescence polarization peptide binding assay; series mostly up to 57.5 µM
# Summary of the method: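 Fluorescence polarization competition: compounds (titration) displace HiFluor-488-labeled Pin1-1b peptide from Pin1 (0.3 uM final) in pH 7.5 HEPES buffer with DTT, 10 min at room temperature; %Activity normalized to no-enzyme wells, curves fitted.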
# [7] = target: Phosphoglycerate kinase, glycosomal (Trypanosoma brucei brucei) (UniProt P07378); assay: qHTS Validation Assay to Find Inhibitors of Phosphoglycerate Kinase (AID 504547); conditions: enzymatic PGK inhibition, coupled luminescence read-out; series mostly up to 57.5 µM
# Phosphoglycerate kinase, glycosomal (Trypanosoma brucei brucei), sequence (P07378 whole entry, looked up): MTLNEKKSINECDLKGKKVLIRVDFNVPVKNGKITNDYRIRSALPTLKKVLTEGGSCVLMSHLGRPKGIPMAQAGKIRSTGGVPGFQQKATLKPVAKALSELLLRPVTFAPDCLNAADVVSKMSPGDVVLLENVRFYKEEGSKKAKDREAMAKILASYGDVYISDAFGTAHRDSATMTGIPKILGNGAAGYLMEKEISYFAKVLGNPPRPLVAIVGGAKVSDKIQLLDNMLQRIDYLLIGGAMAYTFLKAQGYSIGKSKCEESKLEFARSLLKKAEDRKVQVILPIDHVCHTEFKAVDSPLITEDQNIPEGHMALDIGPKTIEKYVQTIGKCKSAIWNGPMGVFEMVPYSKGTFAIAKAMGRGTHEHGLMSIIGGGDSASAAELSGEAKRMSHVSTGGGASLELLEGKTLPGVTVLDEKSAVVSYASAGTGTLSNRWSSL
# Summary of the method: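 PGK activity was coupled to GAPDH (100nM final), which generates the unstable substrate 1,3-bisphosphoglycerate in-well. Reactions ran 60 minutes at room temperature in 100mM TEA pH 7.6, 5mM MgCl2, 0.01% Tween-20, then Kinase-Glo Plus luminescence was read.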
# [8] = target: phosphoglycerate mutase (Leishmania major) (UniProt Q4Q090); assay: qHTS Validation Assay to Find Inhibitors of Phosphoglycerate Mutase (AID 504548); conditions: biochemical enzyme activity; series mostly up to 57.5 µM
# Summary of the method: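 Lm PGAM at 1.25 nM final with substrate in 100 mM TEA pH 7.6, 5 mM MgCl2, 0.01% Tween-20; 45 min at room temperature. Kinase-GloPlus added, 10 min, end-point luminescence read.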
# [9] = qHTS for Inhibitors of ATXN expression: Validation of Cytotoxic Assay (AID 588349); conditions: cytotoxicity counter-screen for ATXN expression inhibitors, cell viability; series mostly up to 57.1 µM
# Summary of the method: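 HEK293 cells treated with titrated compound for 72 hr at 37 degrees C; viability read as intracellular ATP by CellTiter Glo luminescence.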
# [10] = qHTS for Inhibitors of ATXN expression: Validation (AID 588378); conditions: cell-based ATXN2 expression reporter assay, luminescence; series mostly up to 57.1 µM; also: nearly all actives have a fitted effect of over 75% in size
# Summary of the method: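 Luciferase luminescence (Bright-Glo) from an ATXN2-FFLuc HEK293 line after 24 h compound exposure at 37 °C, preceded by a CellTiter-Fluor fluorescence viability read. Serial dilutions of a reference ATXN2 inhibitor and a luciferase inhibitor served as controls.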
# [11] = target: Ubiquitin carboxyl-terminal hydrolase 1 (Homo sapiens) (UniProt O94782); assay: Inhibitors of USP1/UAF1: Pilot qHTS (AID 504865); conditions: purified USP1/UAF1, Ub-rhodamine cleavage fluorescence; series mostly up to 114 µM;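 also: rhodamine fluorescence freed from ubiquitin-rhodamine substrate followed over time; top concentration of the series differs between compounds; nearly all actives have a fitted effect of over 35% in size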
# Ubiquitin carboxyl-terminal hydrolase 1 (Homo sapiens), sequence (O94782 whole entry, looked up): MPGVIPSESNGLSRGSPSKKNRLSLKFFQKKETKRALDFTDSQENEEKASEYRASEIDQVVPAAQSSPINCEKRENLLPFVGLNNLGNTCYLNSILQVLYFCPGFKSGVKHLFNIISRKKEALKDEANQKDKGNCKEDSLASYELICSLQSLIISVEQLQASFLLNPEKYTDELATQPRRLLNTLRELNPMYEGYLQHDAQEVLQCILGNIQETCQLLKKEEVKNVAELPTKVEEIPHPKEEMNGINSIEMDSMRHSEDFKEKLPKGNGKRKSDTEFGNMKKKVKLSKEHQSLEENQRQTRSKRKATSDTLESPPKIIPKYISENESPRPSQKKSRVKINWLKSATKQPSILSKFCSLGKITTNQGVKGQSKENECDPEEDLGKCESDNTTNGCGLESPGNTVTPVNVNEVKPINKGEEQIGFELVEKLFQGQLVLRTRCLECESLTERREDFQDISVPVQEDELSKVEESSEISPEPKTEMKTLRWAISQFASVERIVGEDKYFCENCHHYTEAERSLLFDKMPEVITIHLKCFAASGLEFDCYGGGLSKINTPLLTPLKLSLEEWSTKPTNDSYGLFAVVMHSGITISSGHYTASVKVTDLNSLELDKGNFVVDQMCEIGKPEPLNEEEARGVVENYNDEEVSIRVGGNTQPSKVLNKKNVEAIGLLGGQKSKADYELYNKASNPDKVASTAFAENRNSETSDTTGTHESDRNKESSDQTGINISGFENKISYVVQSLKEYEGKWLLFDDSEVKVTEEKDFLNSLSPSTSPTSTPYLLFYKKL
# Summary of the method: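 Deubiquitinase activity followed as kinetic rhodamine fluorescence release from 150 nM Ub-Rho. 1 nM USP1/UAF1 with compound, after 15 min room-temperature preincubation, in HEPES pH 7.8 buffer containing TCEP, EDTA, BSA and Tween-20.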
# [12] = target: DNA dC->dU-editing enzyme APOBEC-3G (Homo sapiens) (UniProt Q9HC16); assay: qHTS for inhibitors of Vif-A3G interactions: Validation (AID 588379); conditions: Vif-A3G protein interaction assay; series mostly up to 46.1 µM
# DNA dC->dU-editing enzyme APOBEC-3G (Homo sapiens), sequence (Q9HC16 whole entry, looked up): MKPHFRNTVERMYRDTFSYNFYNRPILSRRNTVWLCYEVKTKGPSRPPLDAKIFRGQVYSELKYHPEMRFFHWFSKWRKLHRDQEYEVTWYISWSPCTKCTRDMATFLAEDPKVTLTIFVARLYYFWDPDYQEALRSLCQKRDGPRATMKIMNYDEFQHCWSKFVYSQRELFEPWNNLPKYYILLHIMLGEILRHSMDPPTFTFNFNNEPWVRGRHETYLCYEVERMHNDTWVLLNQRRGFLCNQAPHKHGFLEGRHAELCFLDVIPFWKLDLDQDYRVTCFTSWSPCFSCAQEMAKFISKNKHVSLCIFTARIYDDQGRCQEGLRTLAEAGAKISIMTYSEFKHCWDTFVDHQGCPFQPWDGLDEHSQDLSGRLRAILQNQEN
# Summary of the method: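 HeLa cells stably expressing Vif and A3G-eYFP, 700 cells/well, incubated overnight at 37 deg C, then exposed to compound overnight at 37 deg C. Inhibition of Vif-mediated degradation read as increased yellow fluorescence (Ex 488/Em 500-530) by laser-scanning cytometry.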
# [13] = target: ATP-dependent 6-phosphofructokinase (Trypanosoma brucei brucei) (UniProt O15648); assay: qHTS Assay to Find Inhibitors of T. brucei phosphofructokinase: hit validation (AID 492961);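 also: luminescence reports ADP formed as PFK phosphorylates fructose-6-phosphate with ATP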; conditions: T. brucei PFK, ADP-Glo luminescence; series mostly up to 51.4 µM
# ATP-dependent 6-phosphofructokinase (Trypanosoma brucei brucei), sequence (O15648 whole entry, looked up): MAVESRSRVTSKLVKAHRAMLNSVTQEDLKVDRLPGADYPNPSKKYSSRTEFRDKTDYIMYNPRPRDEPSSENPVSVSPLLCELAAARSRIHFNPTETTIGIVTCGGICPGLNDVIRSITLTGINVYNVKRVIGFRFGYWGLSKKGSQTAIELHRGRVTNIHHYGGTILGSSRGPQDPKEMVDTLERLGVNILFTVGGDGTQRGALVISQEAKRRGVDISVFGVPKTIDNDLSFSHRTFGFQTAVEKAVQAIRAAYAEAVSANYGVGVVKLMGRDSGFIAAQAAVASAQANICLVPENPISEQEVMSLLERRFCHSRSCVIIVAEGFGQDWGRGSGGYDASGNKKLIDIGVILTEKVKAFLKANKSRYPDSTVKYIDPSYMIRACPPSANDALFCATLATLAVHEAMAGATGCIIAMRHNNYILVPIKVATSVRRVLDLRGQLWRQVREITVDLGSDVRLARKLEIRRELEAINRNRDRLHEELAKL
# Summary of the method: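 Inhibition of parasite PFK is measured as reduced ADP formation, quantified via luciferase after ATP depletion. Assay used 0.1 mM ATP, 0.5 mM F6P, 1.25 nM enzyme, 45 min incubation.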
# [14] = target: Estrogen receptor (Homo sapiens) (UniProt P03372); assay: qHTS assay for small molecule antagonists of estrogen receptor alpha signaling (AID 588513; active = well fitted curve in the direction sought with a large enough effect in the signal ratio, with a control signal flat, not every such curve was filed as active; the % refers to the signal ratio; also: potency is read from the fitted curve at half-maximal effect); conditions: ER-alpha-UAS-bla HEK293, beta-lactamase ratio, antagonist mode; series mostly up to 76.9 µM
# Estrogen receptor (Homo sapiens), sequence (P03372 whole entry, looked up): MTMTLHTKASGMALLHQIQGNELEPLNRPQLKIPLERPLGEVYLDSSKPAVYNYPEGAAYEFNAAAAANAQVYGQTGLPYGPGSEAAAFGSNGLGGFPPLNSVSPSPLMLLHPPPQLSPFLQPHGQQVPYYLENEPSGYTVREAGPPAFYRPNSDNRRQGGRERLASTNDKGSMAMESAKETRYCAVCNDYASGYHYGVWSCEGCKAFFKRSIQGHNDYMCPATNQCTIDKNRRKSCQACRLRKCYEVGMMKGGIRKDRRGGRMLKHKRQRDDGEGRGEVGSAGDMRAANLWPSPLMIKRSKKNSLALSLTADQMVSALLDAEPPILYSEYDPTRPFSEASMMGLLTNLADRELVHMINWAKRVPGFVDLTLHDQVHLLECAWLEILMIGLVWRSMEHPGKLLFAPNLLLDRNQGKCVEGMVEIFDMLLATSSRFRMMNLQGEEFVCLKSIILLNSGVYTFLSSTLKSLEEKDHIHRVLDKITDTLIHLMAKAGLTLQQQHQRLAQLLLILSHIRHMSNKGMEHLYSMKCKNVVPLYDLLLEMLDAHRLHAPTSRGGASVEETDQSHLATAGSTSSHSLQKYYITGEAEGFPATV
# Summary of the method: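 Antagonist mode: inhibition of 0.5 nM 17-beta-estradiol-driven beta-lactamase reporter in HEK 293 ER-alpha-UAS-bla cells, 18 h at 37C, CCF4 readout after 2 h at RT. Normalised to estradiol and DMSO; titration fitted to Hill.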
# [15] = target: Estrogen receptor (Homo sapiens) (UniProt P03372); assay: qHTS assay for small molecule agonists of estrogen receptor alpha signaling (AID 588514; calls by dose curve; also: nearly all actives have a fitted effect of over 70% in size); conditions: ER-alpha-UAS-bla HEK293, beta-lactamase ratio, 18 h, percent of full estradiol response, vehicle zero; series mostly up to 76.8 µM
# Summary of the method: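 ER-alpha-UAS-bla GripTite HEK293 cells, 5000/well in 2% charcoal/dextran-stripped FBS medium, treated with compound titrations 18 h at 37 C. CCF4 beta-lactamase read by fluorescence after 2 h RT; normalised to 20 nM 17-beta-estradiol (100%) and DMSO (0%), Hill fit for EC50 and efficacy.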
# [16] = target: Androgen receptor (Homo sapiens) (UniProt P10275); assay: qHTS assay for small molecule antagonists of androgen receptor signaling (AID 588516; active = well fitted curve in the direction sought with a large enough effect in the signal ratio, with a control signal flat, not every such curve was filed as active; the % refers to the signal ratio; also: potency is read from the fitted curve at half-maximal effect); conditions: AR-UAS-bla HEK293, beta-lactamase ratio, antagonist mode, 16 h
# Summary of the method: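 Antagonist mode: inhibition of R1881-stimulated (10 nM final) bla reporter in GeneBLAzer AR HEK 293 cells, 16 h at 37C, compounds titrated. IC50 and efficacy from Hill-equation fits of 405/460–530 nm FRET ratios.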
# [17] = target: Bile acid receptor (Homo sapiens) (UniProt Q96RI1); assay: qHTS assay for small molecule antagonists of farnesoid X receptor signaling (AID 588526; calls by dose curve; also: potency is read from the fitted curve at half-maximal effect); conditions: HEK293T FXR-UAS-bla, beta-lactamase ratio, antagonist mode; series mostly up to 76.7 µM
# Summary of the method: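 Antagonist mode: titrated compounds tested against chenodeoxycholic acid stimulation (normalized to 50 uM CDCA and DMSO) in GeneBLAzer HEK293T cells for 16 h. Beta-lactamase read by CCF4 fluorescence; IC50 from Hill fits.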
# [18] = target: Glucocorticoid receptor (Homo sapiens) (UniProt P04150); assay: qHTS assay for small molecule agonists of glucocorticoid receptor signaling (AID 588532; active = well fitted curve in the direction sought with a large enough effect in the signal ratio, with a control signal flat; the % refers to the signal ratio); conditions: HeLa MMTV-bla, beta-lactamase ratio, agonist, 18 h; stronger effect = higher value; percent of dexamethasone control, DMSO zero
# Summary of the method: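 HeLa GRE-bla reporter cells; 18 h compound exposure at 37 C; 2 h CCF4 loading at room temperature; fluorescence at 460 and 530 nm; EC50 by Hill equation.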
# [19] = target: Galactokinase (Homo sapiens) (UniProt P51570); assay: qHTS Validation Assay for Inhibitors of Human Galactokinase (GALK) (AID 493189); conditions: purified human GALK enzyme activity, qHTS 7-point titration; series mostly up to 57.5 µM
# Summary of the method: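 Inhibition was measured as remaining ATP, detected by luciferase luminescence after a 1 h room-temperature reaction. Final conditions: 5 nM GALK, 100 uM galactose, 35 uM ATP, pH 8.0 HEPES buffer.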
# [20] = Validation screen for small molecules that induce DNA re-replication in SW480 colon adenocarcinoma cells (AID 504364); conditions: DNA re-replication phenotype (high-content imaging); series mostly up to 46.1 µM
# Summary of the method: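 SW480 cells (250/well) exposed 48 h at 37 C, 5% CO2, then Hoechst-stained 40 min. Nuclear DNA content imaged by fluorescence scanning (405 nm excitation, 500-530 nm emission); re-replication scored as increased nuclei with elevated intensity.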
smiles,measurement,setting,value
CN[C@H](CC(C)C)C(=O)N[C@H]1C(=O)N[C@@H](CC(N)=O)C(=O)N[C@@H]2C(=O)N[C@H]3C(=O)N[C@H](C(=O)N[C@H](C(=O)O)c4cc(O)cc(O)c4-c4cc3ccc4O)[C@H](O)c3ccc(c(Cl)c3)Oc3cc2cc(c3O[C@@H]2O[C@H](CO)[C@@H](O)[C@H](O)[C@@H]2O[C@H]2C[C@](C)(N)[C@H](O)[C@H](C)O2)Oc2ccc(cc2Cl)[C@H]1O,outcome,[1],inactive
same,outcome,[2],inactive
same,outcome,[3],inactive
same,outcome,[4],inactive
same,viability change,[4],-4.03%
same,outcome,[5],inactive
same,outcome,[6],inactive
same,outcome,[7],inactive
same,outcome,[8],inactive
same,outcome,[9],inactive
same,outcome,[10],inactive
CCOC(=O)C1=C(C)NC(=S)NC1c1cccc(O)c1 (centres undefined),outcome,[11],inactive
same,outcome,[12],inactive
OCC(O)C(O)C(O)CO (centres undefined),outcome,[13],inactive
same,outcome,[11],inactive
CCCCCCCCCCCC(CC1OC(=O)C1CCCCCC)OC(=O)C(CC(C)C)NC=O (centres undefined),outcome,[13],inactive
O=c1[nH]c(=O)n([C@H]2C[C@@H](O)[C@@H](CO)O2)cc1C=CBr,outcome,[1],inactive
same,outcome,[2],inactive
same,outcome,[3],inactive
same,outcome,[4],inactive
same,viability change,[4],1.21%
same,outcome,[5],inactive
same,outcome,[6],inactive
same,outcome,[7],inactive
same,outcome,[8],inactive
same,outcome,[11],inactive
same,outcome,[9],inactive
same,outcome,[10],inactive
CC(C=CC1=C(C)CCCC1(C)C)=CC=CC(C)=CC(=O)Nc1ccc(O)cc1,Potency,[14],31.6 µM [inhibitor] (active)
same,outcome,[15],inactive
same,Potency,[16],35.5 µM (active)
same,Potency,[17],39.8 µM (active)
same,activation,[18],5.23% (inactive)
COc1cc2c(cc1O)CCC1C2CC[C@@]2(C)C1CC[C@@H]2O (some centres undefined),outcome,[12],inactive
CCC(C(=O)O)C1CCC(C)C(C(C)C(O)C(C)C(=O)C(CC)C2OC3(C=CC(O)[C@@]4(CC[C@](C)(C5CC[C@@](O)(CC)C(C)O5)O4)O3)C(C)CC2C)O1 (some centres undefined),outcome,[13],inactive
CC(Oc1ccc(O)cc1)(P(=O)(O)O)P(=O)(O)O,outcome,[12],inactive
Cc1cc(O)c2c(c1)C(=O)c1cccc(O)c1C2=O,outcome,[11],inactive
same,outcome,[12],inactive
same,Potency,[14],inactive
same,Potency,[17],inactive
CN(N=O)C(=O)N[C@H]1C(O)OC(CO)[C@@H](O)[C@H]1O (some centres undefined),outcome,[11],inactive
same,outcome,[12],inactive
O=C(O)C=Cc1ccc(Cn2ccnc2)cc1,outcome,[11],inactive
same,outcome,[12],inactive
O=c1c(O)c(-c2ccc(O)c(O)c2)oc2cc(O)ccc12,outcome,[12],inactive
c1coc(CNc2ncnc3nc[nH]c23)c1,outcome,[11],inactive
same,outcome,[12],inactive
N=c1ccn2c(n1)O[C@H]1[C@@H](O)[C@@H](CO)O[C@H]12,outcome,[19],inactive
same,outcome,[20],inactive
